Data reported in PubChem BioAssay (NCI).
The panel holds about 79,000 compounds, 15% with a hit somewhere; the sample as a whole holds those more often. The source made the active and inactive calls. Cut-off read from the data, not from the text of the source: active = growth inhibition above about 70%; inactive = the rest.

Columns and labels:
[1] = NCI Yeast Anticancer Drug Screen. Data for the wt1 strain (AID 149);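 note: 0% = growth of vehicle-treated wt1 cultures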; settings: S. cerevisiae wt1 strain (SPY 50644) growth inhibition, hits give high values
Procedure, shortened: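 Yeast wt1 strain exposed to compounds; growth inhibition measured relative to vehicle-treated controls.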

[2] = NCI Yeast Anticancer Drug Screen. Data for the rad50EPP+ strain (AID 151);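 note: 0% = growth of vehicle-treated control cultures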; settings: S. cerevisiae rad50 mutant strain, hits give high values
Procedure, shortened: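 Compounds were applied to the rad50EPP+ yeast strain, which bears a defined DNA repair alteration, and growth inhibition was determined relative to vehicle-treated cultures.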

[3] = NCI Yeast Anticancer Drug Screen. Data for the mgt1 strain (AID 153); settings: S. cerevisiae mgt1 mutant growth inhibition, hits give high values
Procedure, shortened: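 Strain: mgt1 yeast, one of a set carrying defined DNA damage repair or cell cycle control alterations. Compound-treated growth compared with vehicle.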

[4] = NCI Yeast Anticancer Drug Screen. Data for the rad50 strain (AID 155);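 note: 0% = growth of vehicle-only cultures of the same strain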; settings: S. cerevisiae rad50 strain growth inhibition, hits give high values
Procedure, shortened: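 Yeast carrying a defined DNA repair defect were exposed to test compounds, and growth was compared with vehicle-treated controls to give percent inhibition.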

[5] = NCI Yeast Anticancer Drug Screen. Data for the mec2-1 strain (AID 157); settings: S. cerevisiae mec2-1 strain, hits give high values
Procedure, shortened: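 Strain: mec2-1 (DNA repair/cell cycle alteration). Compound exposure, then growth measured; inhibition expressed relative to vehicle.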

[6] = NCI Yeast Anticancer Drug Screen. Data for the rad14 strain (AID 159);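 note: 0% = growth of vehicle-treated control cultures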; settings: S. cerevisiae rad14 strain growth inhibition, hits give high values
Procedure, shortened: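 Yeast cells carrying a defined DNA-repair defect were exposed to compounds, and growth inhibition was calculated relative to vehicle-treated control cultures.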

[7] = NCI Yeast Anticancer Drug Screen. Data for the sgs1 mgt1 strain (AID 161);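 note: 0% = growth of cultures given vehicle only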; settings: S. cerevisiae sgs1 mgt1 strain, hits give high values
Procedure, shortened: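 Mutant yeast exposed to compound; growth scored against vehicle-only wells.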

[8] = NCI Yeast Anticancer Drug Screen. Data for the CLN2oe strain (AID 163);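 note: 0% = growth of vehicle-only control cultures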; settings: S. cerevisiae CLN2oe strain, hits give high values
Procedure, shortened: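 Growth of a genetically modified yeast strain is measured after compound exposure and compared with cultures given vehicle alone.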

[9] = NCI Yeast Anticancer Drug Screen. Data for the cln2 rad14 strain (AID 165);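 note: 0% = growth equal to vehicle treated cultures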; settings: S. cerevisiae cln2 rad14 strain, hits give high values
Procedure, shortened: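 Compounds are applied to the cln2 rad14 yeast strain, and growth is then compared with that of vehicle-treated cultures to give inhibition.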

[10] = NCI Yeast Anticancer Drug Screen. Data for the bub3 strain (AID 167); settings: S. cerevisiae bub3 mutant strain, hits give high values
Procedure, shortened: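 Compounds were applied to a genetically altered yeast strain carrying a cell-cycle control defect. Growth inhibition was scored against vehicle-treated controls.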

[11] = NCI Yeast Anticancer Drug Screen. Data for the wt2 strain (AID 169);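 note: 0% = growth of vehicle-treated yeast cultures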; settings: S. cerevisiae wt2 strain growth inhibition, hits give high values
Procedure, shortened: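 This strain belongs to a panel of yeast strains with defined genetic alterations in DNA damage repair or cell cycle control. Compounds are applied, and growth inhibition is measured against vehicle-treated cultures.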

[12] = NCI Yeast Anticancer Drug Screen. Data for the mlh1 strain (AID 171);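 note: 0% = growth of vehicle-treated control cultures of the same strain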; settings: S. cerevisiae mlh1 strain growth inhibition, hits give high values
Procedure, shortened: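 Growth of the mutant yeast strain after compound exposure, expressed as inhibition relative to vehicle-only controls.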

[13] = NCI Yeast Anticancer Drug Screen. Data for the mlh1 rad18 strain (AID 175); settings: S. cerevisiae mlh1 rad18 strain growth inhibition, hits give high values
Procedure, shortened: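 Read-out is yeast growth inhibition, calculated against vehicle-only controls. The compound was applied to a strain engineered with DNA damage repair alterations.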

[14] = NCI Yeast Anticancer Drug Screen. Data for the rad18 strain (AID 177); settings: S. cerevisiae rad18 mutant growth inhibition, hits give high values
Procedure, shortened: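 Growth of the mutant yeast strain after compound exposure, normalised to vehicle-only cultures.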

[15] = NCI Yeast Anticancer Drug Screen. Data for the sgs1 strain (AID 173);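 note: 0% = growth of vehicle-only control cultures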; settings: S. cerevisiae sgs1 mutant, hits give high values
Procedure, shortened: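 Growth of a yeast strain bearing a defined genetic alteration is measured after compound treatment. Inhibition is expressed relative to vehicle-only controls.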

[16] = at 5.0 µM (retest, dose inferred, filed as 0.5)
[17] = at 50.0 µM (retest, dose inferred, filed as 5.0)

Measured: growth inhibition

O=CC(=C(I)I)c1ccccc1
active: [1]; at 11.0 µM 88% | [1]; at 33.0 µM 99% | [1]; at 100.0 µM 90% | [2]; at 1.2 µM 91% | [2]; at 3.7 µM 96% | [2]; at 11.0 µM 97% | [2]; at 33.0 µM 98% | [2]; at 100.0 µM 99% | [3]; at 11.0 µM 98% | [3]; at 33.0 µM 99% | [3]; at 100.0 µM 93% | [4]; at 1.2 µM 93% | [4]; at 3.7 µM 95% | [4]; [16] 97% | [4]; at 11.0 µM 97% | [4]; at 33.0 µM 99% | [4]; [17] 100% | [4]; at 50.0 µM 85.7% | [4]; at 100.0 µM 97% | [5]; at 11.0 µM 99% | [5]; at 33.0 µM 99% | [5]; [17] 99% | [5]; at 50.0 µM 88.9% | [5]; at 100.0 µM 97% | [6]; at 11.0 µM 73% | [6]; at 33.0 µM 99% | [6]; at 100.0 µM 86% | [7]; [17] 99% | [7]; at 50.0 µM 90.8% | [8]; at 33.0 µM 98% | [8]; at 100.0 µM 98% | [9]; [17] 100% | [9]; at 50.0 µM 91.5% | [10]; at 33.0 µM 99% | [10]; [17] 100% | [10]; at 50.0 µM 92.2% | [10]; at 100.0 µM 99% | [11]; at 33.0 µM 99% | [11]; at 100.0 µM 99% | [12]; at 11.0 µM 81% | [12]; at 33.0 µM 97% | [12]; at 100.0 µM 85% | [13]; [17] 100% | [13]; at 50.0 µM 93.1% | [14]; at 3.7 µM 72% | [14]; at 11.0 µM 96% | [14]; at 33.0 µM 98% | [14]; at 100.0 µM 95%
inactive: [1]; at 1.2 µM 15% | [1]; at 3.7 µM 41% | [3]; at 1.2 µM 17% | [3]; at 3.7 µM 50% | [5]; at 1.2 µM 28% | [5]; at 3.7 µM 67% | [5]; [16] 33% | [6]; at 1.2 µM 20% | [6]; at 3.7 µM 38% | [7]; [16] 43% | [8]; at 1.2 µM -1% | [8]; at 3.7 µM -3% | [8]; at 11.0 µM 23% | [9]; [16] 2% | [10]; at 1.2 µM -6% | [10]; at 3.7 µM -4% | [10]; [16] -17% | [10]; at 11.0 µM 27% | [11]; at 1.2 µM 4% | [11]; at 3.7 µM 5% | [11]; at 11.0 µM 38% | [12]; at 1.2 µM 13% | [12]; at 3.7 µM 32% | [13]; [16] 18% | [14]; at 1.2 µM 50%

O=C(CCCN1CCC2(CC1)OC(=O)N(c1ccccc1)C2=O)c1ccccc1
active: [3]; at 100.0 µM 74% | [4]; at 50.0 µM 83.9% | [6]; at 11.0 µM 74% | [6]; at 33.0 µM 79% | [6]; at 100.0 µM 90% | [9]; [17] 85% | [10]; at 50.0 µM 79.4% | [12]; at 11.0 µM 71% | [12]; at 33.0 µM 70% | [12]; at 100.0 µM 73% | [15]; at 11.0 µM 71%
inactive: [1]; at 1.2 µM 43% | [1]; at 3.7 µM 45% | [1]; at 11.0 µM 53% | [1]; at 33.0 µM 52% | [1]; at 100.0 µM 63% | [2]; at 1.2 µM 44% | [2]; at 3.7 µM 29% | [2]; at 11.0 µM 33% | [2]; at 33.0 µM 26% | [2]; at 100.0 µM 26% | [3]; at 1.2 µM 29% | [3]; at 3.7 µM 44% | [3]; at 11.0 µM 56% | [3]; at 33.0 µM 65% | [4]; at 1.2 µM 31% | [4]; at 3.7 µM 50% | [4]; [16] 31% | [4]; at 11.0 µM 60% | [4]; at 33.0 µM 65% | [4]; [17] 64% | [4]; at 100.0 µM 67% | [5]; at 1.2 µM 44% | [5]; at 3.7 µM 45% | [5]; [16] 37% | [5]; at 11.0 µM 60% | [5]; at 33.0 µM 61% | [5]; [17] 60% | [5]; at 50.0 µM 47.2% | [5]; at 100.0 µM 59% | [6]; at 1.2 µM 53% | [6]; at 3.7 µM 63% | [9]; [16] 64% | [9]; at 50.0 µM 65% | [10]; at 1.2 µM 20% | [10]; at 3.7 µM 29% | [10]; [16] 53% | [10]; at 11.0 µM 35% | [10]; at 33.0 µM 38% | [10]; [17] 67% | [10]; at 100.0 µM 50% | [11]; at 1.2 µM 7% | [11]; at 3.7 µM 24% | [11]; at 11.0 µM 32% | [11]; at 33.0 µM 38% | [11]; at 100.0 µM 40% | [12]; at 1.2 µM 35% | [12]; at 3.7 µM 66% | [15]; at 1.2 µM 53% | [15]; at 3.7 µM 67%
